Assay results as given in PubChem BioAssay (Tox21).
Values without a mark were called inactive. Inconclusive results are not listed. Entries that show only a call come without a potency. Active and inactive are the calls of the source. Calls come from the whole dose curve; as a rule, active = well fitted cell-killing curve with a large enough effect in the repeat runs; inconclusive = weak or mixed curves, or effect the other way; inactive = flat fitted curve, though single readings scatter.

assay: qHTS assay to identify small molecule HDAC inhibitors - cell viability counter screen (AID 1259365); conditions: HCT-116 viability, CellTiter-Glo ATP luminescence, 2 h; series mostly up to 92.4 µM
In short: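 Wild-type HCT-116 cells were seeded at 1,500 per well, incubated overnight at 37 C, then exposed to compounds in DMSO for 2hr. Viability was read by CellTiter-Glo luminescence after 30min at room temperature.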
Note: nearly all actives have a fitted effect of over 50% in size.

SMILES | Potency | activity change, negative = cytotoxicity
CCOC(=O)[C@@H](C)Oc1ccc(Oc2nc3ccc(Cl)cc3o2)cc1 | inactive | –
CCCCCCCCSCCO | inactive | –
CC(C)(C)C(=O)C(Oc1ccc(Cl)cc1)n1ccnc1 (stereo not drawn) | inactive | –
Cc1oncc1C(=O)Nc1ccc(C(F)(F)F)cc1 | inactive | –
CC1(C)C2=CCCC(C)(C)[C@]23CC[C@H]1C3 | inactive | –
COC(=O)[C@@H]1CC2=CC(=O)CC[C@]2(C)[C@@]23O[C@@H]2C[C@@]2(C)[C@@H](CC[C@@]24CCC(=O)O4)[C@H]13 | inactive | –
CCC(C(=O)OCCOCCN(CC)CC)c1ccccc1 (stereo not drawn) | inactive | –
C[Si]1(C)O[Si](C)(C)O[Si](C)(C)O1 | inactive | –
CN1C(=O)CC(C)(c2ccccc2)C1=O (stereo not drawn) | inactive | –
CN1CCN(c2c(F)cc3c(=O)c(C(=O)O)cn4c3c2OCN4C)CC1 | – | -3.29% [at 19 µM]
Cc1cc(O)c(C(C)C)cc1Cl | inactive | –
CCOc1cc(N)c(Cl)cc1C(=O)NCC1CN(Cc2ccc(F)cc2)CCO1 (stereo not drawn) | inactive | –
CC1=NN(c2ccc(C(=O)O)cc2)C(=O)C1 | inactive | –
CC(=O)Oc1ccc(C(=C2CCCCC2)c2ccc(OC(C)=O)cc2)cc1 | inactive | –
Cc1ccc(Nc2nccc(N(C)c3ccc4c(C)n(C)nc4c3)n2)cc1S(N)(=O)=O | inactive | –
COc1cc2[nH]c(=O)[nH]c(=O)c2cc1OC | inactive | –
CC(=O)[C@H]1CC[C@H]2[C@@H]3C=CC4=CC(=O)CC[C@@]4(C)[C@@H]3CC[C@]12C | inactive | –
CCn1cc(C(=O)O)c(=O)c2cc(F)c(N3CCNCC3)nc21 | inactive | –
CC(CCc1ccc2c(c1)OCO2)NN (stereo not drawn) | inactive | –

SMILES | Potency | activity change, negative = cytotoxicity
CCCCC(=O)O[C@]1(C(=O)CO)CC[C@H]2[C@@H]3CCC4=CC(=O)CC[C@]4(C)[C@H]3[C@@H](O)C[C@@]21C | inactive | –
COc1ccc([C@@H]2Sc3ccccc3NC(=O)[C@@H]2O)cc1 | inactive | –
CN1CCCN=C1/C=C/c1cccs1 | inactive | –
O=C(NCCCN1CCOCC1)c1ccc(Cl)cc1 | inactive | –
CCCCCC=CCC=CCCCCCCCC(=O)OCC | inactive | –
CC(=O)CC(c1ccc([N+](=O)[O-])cc1)c1c(O)c2ccccc2oc1=O (stereo not drawn) | inactive | –
CCc1nn(CCCN2CCN(c3cccc(Cl)c3)CC2)c(=O)n1CCOc1ccccc1 | inactive | –
c1cnc2c(n1)CCCC2 | inactive | –
CC1CN(c2cc3c(cc2F)c(=O)c(C(=O)O)cn3-c2ccc(F)cc2F)CCN1 (stereo not drawn) | – | -1.14% [at 8.39 µM]
CCOC(=O)C(C)Oc1ccc(Oc2nc3ccc(Cl)cc3o2)cc1 (stereo not drawn) | inactive | –
C=CC(=C)CCCC(C)(C)OC(C)=O | inactive | –
Nc1c(I)cc(I)c(C(=O)N(CCC(=O)O)c2ccccc2)c1I | inactive | –
O=C(O)C(Cc1cc(I)c(O)c(I)c1)c1ccccc1 (stereo not drawn) | inactive | –
COC(=O)c1cc(Cl)ccc1NS(=O)(=O)C(F)(F)F | inactive | –
O=C1OCCN1/N=C/c1ccc([N+](=O)[O-])o1 | inactive | –
NCC1CCCC(CN)C1 (stereo not drawn) | inactive | –
CCC1(C)CC(=O)NC1=O (stereo not drawn) | inactive | –
N#C[C@@H]1C[C@@H]2C[C@@H]2N1C(=O)[C@@H](N)C12CC3CC(CC(O)(C3)C1)C2 | inactive | –
CC1(C)O[C@@H]2C[C@H]3[C@@H]4CCC5=CC(=O)C=C[C@]5(C)[C@H]4[C@@H](O)C[C@]3(C)[C@]2(C(=O)CO)O1 | inactive | –

assay: qHTS assay to identify small molecule agonists of the sonic hedgehog signaling (Shh) pathway - cell viability counter screen (AID 1259366); conditions: NIH/3T3 Gli1-Luc viability, CellTiter-Fluor, 24 h; series mostly up to 92.4 µM; note: potency is the fitted concentration of half-maximal effect
In short: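 NIH/3T3-derived 3T3 Gli1-Luc cells (stable Gli1-responsive firefly luciferase reporter) were seeded, rested 4 hr at 37 C/5% CO2, then exposed to compounds in DMSO for 24 hr; viability was read by CellTiter-Fluor fluorescence in the same wells.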

SMILES | Potency | viability change, negative = cytotoxic
CCOC(=O)[C@@H](C)Oc1ccc(Oc2nc3ccc(Cl)cc3o2)cc1 | inactive | –
CCCCCCCCSCCO | inactive | –
CC(C)(C)C(=O)C(Oc1ccc(Cl)cc1)n1ccnc1 (stereo not drawn) | inactive | –
Cc1oncc1C(=O)Nc1ccc(C(F)(F)F)cc1 | inactive | –
CC1(C)C2=CCCC(C)(C)[C@]23CC[C@H]1C3 | inactive | –
CCC(C(=O)OCCOCCN(CC)CC)c1ccccc1 (stereo not drawn) | inactive | –
C[Si]1(C)O[Si](C)(C)O[Si](C)(C)O1 | inactive | –
CN1C(=O)CC(C)(c2ccccc2)C1=O (stereo not drawn) | inactive | –
CN1CCN(c2c(F)cc3c(=O)c(C(=O)O)cn4c3c2OCN4C)CC1 | – | 2.32% [at 19 µM]
Cc1cc(O)c(C(C)C)cc1Cl | inactive | –
CCOc1cc(N)c(Cl)cc1C(=O)NCC1CN(Cc2ccc(F)cc2)CCO1 (stereo not drawn) | inactive | –
CC1=NN(c2ccc(C(=O)O)cc2)C(=O)C1 | inactive | –
CC(=O)Oc1ccc(C(=C2CCCCC2)c2ccc(OC(C)=O)cc2)cc1 | inactive | –
CCCCC1C(=O)N(c2ccccc2)N(c2ccc(O)cc2)C1=O (stereo not drawn) | 13.3 µM (active) | –
COc1cc2[nH]c(=O)[nH]c(=O)c2cc1OC | inactive | –
CC(=O)[C@H]1CC[C@H]2[C@@H]3C=CC4=CC(=O)CC[C@@]4(C)[C@@H]3CC[C@]12C | inactive | –
CC(CCc1ccc2c(c1)OCO2)NN (stereo not drawn) | inactive | –
CCCCC(=O)O[C@]1(C(=O)CO)CC[C@H]2[C@@H]3CCC4=CC(=O)CC[C@]4(C)[C@H]3[C@@H](O)C[C@@]21C | inactive | –

SMILES | Potency | viability change, negative = cytotoxic
COc1ccc([C@@H]2Sc3ccccc3NC(=O)[C@@H]2O)cc1 | inactive | –
CN1CCCN=C1/C=C/c1cccs1 | inactive | –
O=C(NCCCN1CCOCC1)c1ccc(Cl)cc1 | inactive | –
CCCCCC=CCC=CCCCCCCCC(=O)OCC | inactive | –
CC(=O)CC(c1ccc([N+](=O)[O-])cc1)c1c(O)c2ccccc2oc1=O (stereo not drawn) | inactive | –
c1cnc2c(n1)CCCC2 | inactive | –
CC1CN(c2cc3c(cc2F)c(=O)c(C(=O)O)cn3-c2ccc(F)cc2F)CCN1 (stereo not drawn) | – | -8.68% [at 8.39 µM]
CCOC(=O)C(C)Oc1ccc(Oc2nc3ccc(Cl)cc3o2)cc1 (stereo not drawn) | inactive | –
C=CC(=C)CCCC(C)(C)OC(C)=O | inactive | –
Nc1c(I)cc(I)c(C(=O)N(CCC(=O)O)c2ccccc2)c1I | inactive | –
O=C(O)C(Cc1cc(I)c(O)c(I)c1)c1ccccc1 (stereo not drawn) | inactive | –
COC(=O)c1cc(Cl)ccc1NS(=O)(=O)C(F)(F)F | inactive | –
O=C1OCCN1/N=C/c1ccc([N+](=O)[O-])o1 | inactive | –
NCC1CCCC(CN)C1 (stereo not drawn) | inactive | –
CCC1(C)CC(=O)NC1=O (stereo not drawn) | inactive | –
N#C[C@@H]1C[C@@H]2C[C@@H]2N1C(=O)[C@@H](N)C12CC3CC(CC(O)(C3)C1)C2 | inactive | –
CC1(C)O[C@@H]2C[C@H]3[C@@H]4CCC5=CC(=O)C=C[C@]5(C)[C@H]4[C@@H](O)C[C@]3(C)[C@]2(C(=O)CO)O1 | inactive | –
